Only some compounds are listed: those with a hit (about 8.6% of all), similar ones and a draw of the others.
Marburg entry = Marburg virus entry inhibition | Marburg virus pseudotype entry/binding inhibition, cell-based | Potency, µM (series often up to 49.2 µM), inactives show at the top dose activity change, negative = inhibition, hits mostly inhibitors | 6.5% of 18,000 active | AID 720532
LASV entry inh = blocks Lassa virus binding or cell entry | Lassa virus pseudotyped entry inhibition, cell-based qHTS | Potency, µM (highest dose often 49.2 µM), without a hit: top-dose activity change, negative = inhibition, actives largely listed as inhibitors | 4.1% of 18,000 active
* marks the source's active call; other numbers are inactive results; ? = inconclusive; . = not tested or not shown; ! = not active in a repeat; [ ] = remark or other dose. Calls come from the whole dose curve; tested in HEK293 cells. % is set by controls: 0 for no effect and ±100 for the full control effect; potency is the fitted concentration of half-maximal effect.

SMILES	Marburg entry	LASV entry inh
CCCC[C@]12Cc3cc(OC)c(OC)cc3[C@H](O1)C1=C(O2)C(=O)c2ccccc2C1=O	5%[8.59 µM]	5%[8.59 µM]
CC(=O)OC1CC(OC(C)=O)[C@]2(C)C(CC(OC(C)=O)[C@]3(C)C2CC[C@@]2(C)C(c4ccoc4)C(=O)C4O[C@]432)C1(C)C (some centres undefined)	16µM*	-16%
COC(=O)N1C2=C(c3ccccc3[C@@H]1CC(=O)O)[C@@H]1O[C@@H](C2)c2ccccc21	?	-14%[8.59 µM]
O=C1/C(=C\c2ccccc2)C[C@@]2(O)[C@H]3Cc4ccc(O)c5c4[C@@]2(CCN3CC2CC2)[C@H]1O5	?	4µM*
O=C(Nc1ccccc1)OCC(CN1CCCCC1)OC(=O)Nc1ccccc1 (centres undefined)	13µM*	-13%
NCCc1c[nH]c2ccc(O)cc12	-10%	-11%
CC[n+]1c(/C=C/N(C)c2ccccc2)n(-c2ccccc2)c2ccc(-c3nc4ccccc4s3)cc21	2µM*	3.2µM*
COc1ccc(/C=C/C(=O)c2cc(O)ccc2O)cc1	-20%	0.89µM*
CSC[C@H]1CN(c2ccccc2)C(=O)[C@H]1CC(=O)Nc1ccc(Br)cc1	-11%	13%
CC[C@@H](C)[C@H](NS(=O)(=O)c1cccc2ccccc12)C(=O)N[C@H](C=O)Cc1c[nH]c2ccccc12	3.5µM*	?
COC[C@@H]1CCCN1[C@@H]1C[S+](=O)([O-])N[C@@H]1COCc1ccccc1	25%	-7%
C[C@@H]1CC[C@H]2C(=O)N(CC3CCCCC3)C[C@H](O)CN2[C@@H]1c1ccc(Br)cc1	?	-24%[8.59 µM]
CC(CCC(=O)OC[C@H]1O[C@H](C#Cc2ccccc2)C=C[C@H]1Oc1ccc(C)cc1)=NO[C@H](C)c1cn([C@H](CO)Cc2ccccc2)nn1	2%[8.59 µM]	.
C=C(C)[C@]12C[C@@H](C)[C@@]34OC(Cc5ccccc5)(O[C@@H]1[C@@H]3C=C(COC(=O)Cc1cc(I)c(O)c(OC)c1)C[C@]1(O)C(=O)C(C)=C[C@@H]41)O2	13µM*	18µM*
CC(C)C[C@@H](NC(=O)OCC1c2ccccc2-c2ccccc21)C(=O)O	9%	14%
COc1cc(C=NNc2ncnc3c2cnn3-c2ccccc2)ccc1O	14µM*	?
CCOC(=O)OC[C@H]1O[C@H](c2ccccc2)C=C[C@H]1OC(=O)OCC	42%[8.59 µM]	10%[8.59 µM]
C[C@]12CC[C@H]3[C@@H](CC=C4C[C@@H](O)CC[C@@]43C)[C@@H]1CC[C@@H]2O	25%	-10%
CCCCCC(=O)N1C[C@H](O)[C@@H](n2cc(C3CC3)nn2)C[C@H]1c1ccc(Cl)cc1	-8%	0%
COc1cc(COc2cc(N)c(Cl)cc2C(=O)CCC2CCN(CCNS(C)(=O)=O)CC2)cc(OC)c1	7.9µM*	?
c1ccc2c(N3CCNCC3)cccc2c1	?	0%
CC(=O)OC1CC2C(C)(C)C(O)CC(O)[C@@]2(C)C2CC[C@@]3(C)C(=CC(=O)OC3c3ccoc3)[C@]12C (some centres undefined)	-26%	0%
O=S1(=O)C=CCN1	23%	12%
CC(=O)OC1CC(OC(C)=O)[C@]2(C)C(CC(=O)[C@]3(C)C2CC[C@@]2(C)C(c4ccoc4)OC(=O)C4O[C@@]423)C1(C)C (some centres undefined)	5%	-17%
CC(C)C[C@H]1COc2cc(F)ccc2S(=O)(=O)N1	-21%	?
SMILES	Marburg entry	LASV entry inh
CC[N+](CC)(CC)CCOc1ccc(/C=C\c2ccccc2)cc1	?	20µM*
NC(N)=NN=C(/C=C/c1ccc([N+](=O)[O-])o1)/C=C/c1ccc([N+](=O)[O-])o1	14µM*	6.3µM*
COc1ccc2[nH]c3c(c2c1)CCN=C3C	?	5%[17.8 µM]
Cc1cc2c(OCC(CNC(C)(C)C)OC(=O)c3ccccc3)cccc2[nH]1 (centres undefined)	35µM*	-21%
CC(C)=CCCC(C)=CCN1C(=O)[C@@]2(CC(C)=C[C@@H](COCc3ccccc3)O2)c2ccccc21	6%[8.59 µM]	-22%[8.59 µM]
O=C(c1cccs1)N1C[C@H](n2cc(C3CC3)nn2)[C@H](O)C[C@@H]1c1ccc(Cl)cc1	-17%	12%
CCCCCCCCCCCCCCOc1ccc(C(=O)O)o1	?	0.56µM*
COc1cccc([C@@H]2Oc3ccc(Br)cc3C(=O)[C@@H]2OC(=O)N[C@H](C)C2CCCCC2)c1	-30%[8.59 µM]	-14%[8.59 µM]
C[C@]12CC[C@H](O)C[C@H]1CC[C@@H]1[C@@H]2CC[C@]2(C)[C@@H](c3ccc(=O)oc3)C[C@H]3O[C@]132	2.5µM*	2.8µM*
COC(=O)C1=C(C)N(CC#C[Si](C)(C)C)C(=O)N(C(C)=O)C1c1ccccc1 (centres undefined)	-5%[8.59 µM]	-12%[8.59 µM]
O=S1(=O)CCSCCN1Cc1ccc(F)cc1F	23%	18%
NC[C@@H]1O[C@H](O[C@H]2[C@@H](O)[C@H](O[C@@H]3[C@@H](O)[C@H](N)C[C@H](N)[C@H]3O[C@H]3O[C@H](CN)[C@@H](O)[C@H](O)[C@H]3N)O[C@@H]2CO)[C@H](N)[C@@H](O)[C@@H]1O	8%	-5%
O=S1(=O)C=CCN1Cc1ccc(F)cc1	-5%	-27%
CC[C@H]1CN2CC[C@@H]1C[C@H]2[C@@H](O)c1ccnc2ccc(OC)cc12	?	4%[17.8 µM]
CNc1nc(-c2ccc(N(C)C)cc2)nc2ccccc12	18µM*	-7%
CCCCCC(=O)N1C[C@@H](n2cc(COC(=O)c3ccccc3)nn2)[C@H](O)C[C@H]1c1ccc(Cl)cc1	?	13%
O=C(Nc1n[nH]c2nnc(-c3cccnc3)cc12)C1CC1	?	-25%
c1ccc(Cc2nc3ccc(Nc4ncnc5ccccc45)cc3[nH]2)cc1	123%	149%
O=C(O)c1cccc(-c2noc(-c3ccccc3F)n2)c1	3.2µM*	8.9µM*
COC(=O)C1(O)CC2OC1(C)n1c3ccccc3c3c4c(c5c6ccccc6n2c5c31)C(=O)NC4 (centres undefined)	4µM*	?
c1ccc(CN(CC2=NCCN2)c2ccccc2)cc1	?	-4%
